Screening results: PubChem, several laboratories
VLA-4 inh: inhibition in a human VLA-4 binding assay; 330,000 compounds, 0.2% hits; inhibition, % (about 7 µM as worked out from the volumes in the protocol); P13612; VLA-4 expressing cells, ligand binding flow cytometry; in the data active = inhibition above about 50%
Target sequence (P13612 whole entry, looked up): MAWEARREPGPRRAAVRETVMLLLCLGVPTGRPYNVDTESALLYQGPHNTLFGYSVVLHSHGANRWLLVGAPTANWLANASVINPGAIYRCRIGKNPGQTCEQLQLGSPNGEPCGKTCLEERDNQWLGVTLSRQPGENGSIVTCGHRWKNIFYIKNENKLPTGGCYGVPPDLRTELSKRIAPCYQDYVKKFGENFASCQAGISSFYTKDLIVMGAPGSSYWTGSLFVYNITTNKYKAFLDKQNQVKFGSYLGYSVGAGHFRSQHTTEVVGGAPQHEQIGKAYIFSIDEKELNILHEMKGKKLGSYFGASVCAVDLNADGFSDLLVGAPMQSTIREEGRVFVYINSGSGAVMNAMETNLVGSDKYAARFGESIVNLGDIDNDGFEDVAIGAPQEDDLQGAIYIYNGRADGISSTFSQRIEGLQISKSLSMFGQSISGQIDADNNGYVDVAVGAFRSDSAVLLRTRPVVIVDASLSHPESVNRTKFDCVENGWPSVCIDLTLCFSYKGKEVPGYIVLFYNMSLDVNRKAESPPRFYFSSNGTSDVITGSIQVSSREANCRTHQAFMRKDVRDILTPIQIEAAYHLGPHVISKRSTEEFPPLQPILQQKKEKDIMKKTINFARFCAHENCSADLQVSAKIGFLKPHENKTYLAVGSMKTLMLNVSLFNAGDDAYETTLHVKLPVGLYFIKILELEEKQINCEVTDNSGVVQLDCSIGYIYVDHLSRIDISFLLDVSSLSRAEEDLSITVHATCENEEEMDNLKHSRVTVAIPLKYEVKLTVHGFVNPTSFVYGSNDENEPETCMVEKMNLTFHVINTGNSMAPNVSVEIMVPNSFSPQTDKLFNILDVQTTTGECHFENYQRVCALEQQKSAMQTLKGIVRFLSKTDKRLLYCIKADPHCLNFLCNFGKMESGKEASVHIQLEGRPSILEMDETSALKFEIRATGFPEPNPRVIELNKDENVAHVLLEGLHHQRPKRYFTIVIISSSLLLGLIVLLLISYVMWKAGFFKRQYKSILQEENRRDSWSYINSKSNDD
SUMO Mot1 rescue: SUMOylation pathway inhibition by Mot1-301 growth rescue. S. cerevisiae Mot1-301 growth rescue, ATP luminescence, 38.5C; percent above DMSO median, 100 means doubled. growth rescue, % at 18.8 µM. 320,000 compounds, 1% hits;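 active = every valid replicate shows activation above 250% relative to neutral control wells; inactive = the rest, any valid replicate at or below 250%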
Efflux pump inh: inhibitors of Candida antifungal efflux pumps expressed in yeast | S. cerevisiae Candida pump triplex, Nile Red efflux | inhibition, % at 10 µM | 330,000 compounds, 0.44% hits | AID 485275;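 active = plate passing quality check with inhibition over a set limit, or well fluorescence over plate mean plus 4 SD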;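 also: Nile Red retained in pooled yeast measured as flow cytometry median fluorescence; higher means more Nile Red kept so more efflux inhibition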
A1 inh: inhibitors of the anti-apoptotic protein A1, read as caspase activation; MEF A1-2A-BIM cells, Caspase-Glo 3/7 luminescence, 3 h; percent of clofoctol response, vehicle zero; caspase activation, % (no concentration beside the values); 330,000 compounds, 0.066% hits;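 active = over half of replicate activation scores above 10%, or exactly half above 10 with the replicate mean above 10; inconclusive = replicate mean below 10 yet half the replicates above 10; inactive = over half of replicates below 10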
ALR inh: inhibitors of human sulfhydryl oxidase ALR | P55789 | purified ALR, DTT oxidation, H2O2 HRP-luminol luminescence | inhibition, % (test concentration not listed) | 290,000 compounds, 3.8% hits | AID 485317;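 active = mean replicate inhibition above about 79%, with every replicate also reaching it, limit read from the data; inconclusive = only one of the two criteria met; inactive = mean below limit and not every replicate reaching it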
AHR activator: human AHR activation; AHR-responsive luciferase reporter cells, luminescence; activation, % at 5 µM; AID 2796; P35869; 320,000 compounds, 2.5% hits; in the data active = activation above about 47%
Numbers stand for hits; 0 = inactive; ? = inconclusive; - = no result shown. The list is not random: actives were taken first. Their share in the collection is about 7.2%.

SMILES	VLA-4 inh	SUMO Mot1 rescue	Efflux pump inh	A1 inh	ALR inh	AHR activator
O=C(C[C@H]1C/C=C\CC[C@H](Cc2ccc(F)cc2)C(=O)OC[C@H]2CCCN2C1=O)N[C@@H](CO)Cc1ccccc1	0	0	0	0	0	0
COc1ccc(C(=O)N2CCN=C2SCc2cccnc2)cc1OC	0	0	0	0	100	0
O/C(=C\Sc1nnc(Cc2ccccc2)o1)c1ccc(Br)cc1	0	0	0	0	0	0
O=C(Nc1ccc2c(c1)OCO2)c1c(F)c(F)c(F)c(F)c1F	0	0	0	0	0	0
CCCc1c(O)nc(SCC(=O)N2CCCCC2)[nH]c1=O	0	0	0	0	88	0
COCCCN1CC(=O)N2C(c3ccc(OC)c(OC)c3)c3[nH]c4ccccc4c3C[C@H]2C1=O (stereo not given in full)	0	305.2	0	0	0	0
O=C(c1ccc(Cl)cc1)N1CCN(c2cccc3[nH]ccc23)CC1	0	0	0	0	97.0	0
CC1CCN(CC(=O)NC(=O)NCc2ccccc2)CC1	0	332	0	0	0	0
S=c1[nH]c(-c2ccc(Br)cc2)cn1CCc1ccccc1	0	0	0	0	0	0
Cc1c(C(=O)NCc2ccc(S(N)(=O)=O)cc2)oc2ccc(Cl)cc12	0	0	0	0	0	0
COc1ccc(-c2nc3ccc(C)cn3c2NCc2ccc3c(c2)OCO3)cc1	0	0	0	0	0	69
Oc1ccccc1-c1nc2c3ccccc3c3ccccc3c2[nH]1	0	0	0	0	0	53
COc1ccccc1NC(=O)CSc1nnc(CCC(=O)Nc2ccccc2F)n1C	0	-	0	0	0	0
FC(F)(F)c1nc2ccccc2n2c(-c3c(Cl)cccc3Cl)nnc12	0	0	0	0	0	0
COc1ccccc1NC(=O)c1oc2ccccc2c1NC(=O)C1CC1	0	0	0	0	0	64
CCCCCCSc1cc(-c2nc3cnccn3c2NCc2ccccc2)ccc1OC	0	0	0.8	0	0	49
Cc1ccnc(Nc2nc(-c3ccc(O)c(O)c3)cs2)c1	0	0	0	0	98	55
CC(=O)Nc1ccc(NC(=O)CSc2cn(CC(=O)N3CCOCC3)c3ccccc23)cc1	0	0	0	0	98.9	0
Nc1nc(-c2ccccc2)c(N=Nc2ccccc2Cl)s1	0	0	0	0	-	0
Cc1ccc(NC(=O)c2ccoc2C)cc1C	0	0	0	0	0	0
CCc1cccc(NC(=O)c2cc(S(=O)(=O)N(C)C)ccc2N2CCCC2)c1	0	0	0	0	0	0
COc1cc(NC(=O)c2cc(-c3ccco3)on2)c(OC)cc1Cl	0	0	0	0	0	0
Cc1cccc(C)c1NC(=S)NC(=O)c1ccc(Br)o1	0	0	0	0	0	69.2
CCc1ccc(OC)c(-c2csc(N)n2)c1	0	0	0	0	98	0
CCN(C[C@H]1N[C@@](CC)(C(=O)OC)[C@H]2C(=O)N(Cc3ccccc3)C(=O)[C@@H]12)C(=O)c1ccc(F)cc1	0	0	0	?	0	0
SMILES	VLA-4 inh	SUMO Mot1 rescue	Efflux pump inh	A1 inh	ALR inh	AHR activator
Cc1ccc(OCCNCC(O)COc2ccccc2)cc1 (stereo not given)	0	0	0	0	-	66
Nc1cc(S(=O)(=O)N2CCCCC2)ccc1Oc1ccccc1	0	0	0	0	0	0
COc1ccc(CC(=O)NNc2ncnc3c2cnn3-c2ccccc2)cc1	0	0	0	0	0	51.1
O=C(NC(=S)Nc1cccc2ncccc12)c1ccco1	0	0	0	0	0	0
O=C(c1cncs1)N1CCCC(CNS(=O)(=O)c2cccs2)C1 (stereo not given)	0	0	0	?	0	0
COc1ccc(C)cc1NC(=O)COC(=O)c1c(C)nn(-c2ccccc2)c1C	0	0	0	0	0	0
CN(C)CC#CCCCCCCC#CCN(C)C	0	996	0	0	0	0
Cc1ccc(-c2cc(C(=O)Nc3cccnc3)c3ccccc3n2)o1	0	0	0	0	0	0
CCn1c(O)c(/C=C2\C=NN=C2c2ccc(C)cc2)sc1=S	0	0	0	0	0	0
O=C(c1ccc(S(=O)(=O)c2ccc(F)cc2)c([N+](=O)[O-])c1)N1CCCCCC1	0	0	0	0	96	0
COc1ccc(/C=N/NC(=O)CNc2n[nH]c(=O)[nH]c2=O)cc1OC	0	0	0	0	0	0
Cc1[nH]c2ccccc2c1/C=N/Nc1nc(N2CCCCC2)nc(N2CCCCC2)n1	0	0	0	0	0	0
Cc1ccn2c(NC3CCCC3)c(-c3ccncc3)nc2c1	0	0	0	0	98.4	0
COc1ccccc1OCCC(=O)NNC(=O)c1ccccc1F	0	0	0	0	0	0
CN(C1CCCCC1)S(=O)(=O)c1ccc(SCC(=O)C(C)(C)C)nc1	0	0	0	0	0	0
NC(=S)N=Nc1c(O)[nH]c2ccccc12	0	-	0	0	-	0
Cc1ccc(N2C(=O)N(CC(=O)Nc3ccc(C)cc3C)C(=O)C2C)cc1 (stereo not given)	0	0	0	0	0	0
CCN(CCO)C(=O)CC1C(=O)NCCN1Cc1c(F)cccc1Cl (stereo not given)	0	0	0	0	0	0
CC(C)COc1cccc(-c2cc(C(=O)Nc3ccon3)c3ccccc3n2)c1	0	0	0	0	-	0
COc1ccc(C)cc1NC(=O)CCNC(=O)Cn1ccc2ccccc2c1=O	0	0	0	0	0	0
COc1ccccc1N1Cc2ccc(OC)c(OC)c2C1=O	0	0	0	0	0	0
CSc1cccc(NC(=O)CC(C)n2ccnc2)c1 (stereo not given)	0	0	0	0	-	58
COc1ccc(NC(=O)CSCC(=O)Nc2nnc(CC(C)C)s2)cc1	0	0	0	0	0	0
O=C(NNc1c2ccccc2nc2ccccc12)c1ccccc1O	0	0	0	0	99	129
O=C(Nc1ccc(O)cc1)c1cccc(Oc2ccc([N+](=O)[O-])cc2)c1	0	0	0	0	98.8	0
O=C(c1ccc(Cl)cc1)N1CCN(c2ccc(F)cc2)CC1	0	0	0	0	0	57.9
CC(=O)c1cc(CC=C(C)C)c(O)cc1O	0	0	0	0	83	0
COc1ccc(-c2cc(C(=O)NC3=NCCS3)c3ccccc3n2)cc1OC	0	0	0	?	98.2	66.8
CC(Nc1ccccc1)c1cc(Cl)ccc1O (stereo not given)	0	0	0	0	99	0
Cc1cccc(Nc2nc(N)nc(CCl)n2)c1C	0	0	0	0	91	0
